The campaign covered roughly 2,100 compounds. About 1,100 (52%) were called active. Another 29% or so got no clear call; they are omitted. Calls follow the shape of the dose curve; as a rule, active = well fitted inhibition curve with a large enough effect; inconclusive = small, poorly fitted or top-dose-only effect; inactive = no such curve, though single readings can be large or run the other way. The set was probably picked from earlier hits. The list shows a part of the results.
biological target: DNA dC->dU-editing enzyme APOBEC-3F (Homo sapiens) (UniProt Q8IUX4); test: qHTS for inhibitors of Vif-A3F interactions: Cherry picks counterscreen; details: HeLa A3F-eYFP/Vif cells, eYFP fluorescence, 24 h; series mostly up to 46.1 µM; also: nearly all actives have a fitted effect of over 65% in size
Text: The recent discovery and characterization of host restriction factors, which provide a potent defense to invading retroviruses, has provided new targets for antiviral drug development. APOBEC3G (A3G) and APOBEC3F (A3F) are potent cytidine deaminases that block HIV-1 replication; HIV-1 expresses the Vif protein, which counteracts A3G and A3F by binding to them and inducing their proteasomal degradation. The Vif-A3G and Vif-A3F interactions provide two potential targets for development of small molecules which can interfere with the ability of Vif to degrade A3G or A3F. […] To identify inhibitors that can interfere with Vif mediated degradation of A3G and A3F, we have developed Hela cell lines that stably express A3G or A3F tagged with eYFP at the C-terminal end (A3G-eYFP or A3F-eYFP, respectively) and Vif. In the absence of an inhibitor, Vif induces degradation of A3G-eYFP and A3F-eYFP, and the cells are not fluorescent. In the presence of an inhibitor, it is expected that Vif will be unable to degrade A3G-eYFP and/or A3F-eYFP, resulting in an increase in yellow fluorescence. In this counterscreen assay, Vif A3F was screened against the cherry picks ordered from the MLSMR. NIH Chemical Genomics Center [NCGC] NIH Molecular Libraries Probe Centers Network [MLPCN] MLPCN Grant: MH093245 Assay Submitter (PI): Vinay Pathak, National Cancer Institute
A3F-Vif cells were harvested from T225 flask and resuspended in phenol free OPTI-MEM medium with 5% FBS. Then 5 uL of 140,000 cells/mL resuspended cells was dispensed into each well of low base Aurora COC 1,536-well plates (black walled, clear bottom) using a Multidrop Combi dispenser. After overnight culture at 37 deg C with 5% CO2, a total of 23 nL of compounds at 5 selected concentrations from the NPC or positive control (2 mM stock of MG132) in DMSO was transferred to each well of the assay plate using a pintool (Kalypsys, San Diego, CA), and the plates were further incubated at 37 deg C with 5% CO2 for 24 hours. After that, the plates were measured on Acumen Explorer (TTP Lab Tech). The fluorescence was detected by 488 nm/Ex and […].
Potency is read from the fitted curve at half-maximal effect.

Chain of DNA dC->dU-editing enzyme APOBEC-3F (Homo sapiens) (Q8IUX4 whole entry, looked up): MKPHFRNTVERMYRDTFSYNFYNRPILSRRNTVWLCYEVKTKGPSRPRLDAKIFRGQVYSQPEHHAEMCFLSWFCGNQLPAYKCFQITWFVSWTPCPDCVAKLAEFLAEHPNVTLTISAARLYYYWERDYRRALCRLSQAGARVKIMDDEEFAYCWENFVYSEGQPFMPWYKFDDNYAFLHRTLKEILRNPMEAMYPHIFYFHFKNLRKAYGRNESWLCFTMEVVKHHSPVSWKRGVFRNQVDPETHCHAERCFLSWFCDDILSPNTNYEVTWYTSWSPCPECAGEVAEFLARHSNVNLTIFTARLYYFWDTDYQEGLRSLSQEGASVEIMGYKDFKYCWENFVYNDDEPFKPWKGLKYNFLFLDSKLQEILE

Structure (SMILES) | Potency
CCS(=O)(=O)N1N=C(c2cccc(NS(C)(=O)=O)c2)CC1c1ccccc1 (configuration not stated) | 23.1 µM (active)
COCCCNC(=O)c1c(NC(=O)c2ccco2)n(Cc2ccccc2)c2nc3ccccc3nc12 | inactive
O=Cc1c(C(=O)O)n(Cc2ccc(Cl)cc2)c2ccccc12 | 13 µM (active)
COc1ccc(-n2c(/C=C/c3ccc(O)c(OC)c3)nc3ccccc3c2=O)cc1 | 16.4 µM (active)
COc1ccccc1-n1c(/C=C/c2ccc(O)cc2)nc2ccccc2c1=O | inactive
O=[N+]([O-])c1ccc(N2CCOCC2)c2c1no[n+]2[O-] | 15.8 µM (active)
Cc1cccc(-n2c(/C=C/c3ccc([N+](=O)[O-])o3)nc3ccccc3c2=O)c1 | 8.2 µM (active)
COCCCn1c(=O)/c(=C\c2ccccc2OC(F)F)s/c1=C(/C#N)C(=O)NCCOC | 18.4 µM (active)
COc1cccc(C2=CC(c3cc(Br)ccc3F)n3nnnc3N2)c1 (configuration not stated) | 1.46 µM (active)
Cc1cc(/C=C2\C(=O)NC(=O)N(c3ccc(Br)cc3)C2=O)c(C)n1C | inactive
CN1/C(=C\C=C2C(=O)NC(=O)NC2=O)C(C)(C)c2ccccc21 | 4.11 µM (active)
CC(=O)Nc1cccc(-c2ccnc3c2CC(C(=O)NCc2ccco2)O3)c1 (configuration not stated) | 4.44 µM (active)
C=CCn1c(O)c(C(C)=Nc2ccc(N(CC)CC)cc2)c(=O)[nH]c1=O | 11.2 µM (active)
CN(C)c1ccc(C(=O)c2ccc(N(C)C)cc2)cc1 | 0.994 µM (active)
CCCCNC(=O)/C(C#N)=c1\s/c(=C\c2ccccc2OC(F)F)c(=O)n1CCCOC | 9.2 µM (active)
CN1C(=O)C(=Cc2ccc(N3CCOCC3)o2)C(=O)N(C)C1=S | 8.2 µM (active)
CC(C)c1ccc(N2C(=O)NC(=O)/C(=C/C=C/c3ccco3)C2=O)cc1 | 14 µM (active)
CCOc1ccc(CNC(=O)c2cccc(Nc3nc4ccccc4n4nnnc34)c2)cc1OC | 16.4 µM (active)
Cc1cc(N(CCCl)CCCl)ccc1C=Cc1ccncn1 | 16.4 µM (active)
N#CC1=C(N)Oc2c(c(=O)sc3ccccc23)C1c1cccnc1 (configuration not stated) | 3.14 µM (active)
COc1cc(C2C(C#N)=C(N)Oc3cc(O)ccc32)cc(OC)c1OC (configuration not stated) | 3.53 µM (active)

Structure (SMILES) | Potency
O=C1NC(=O)N(Cc2ccc(F)cc2)C(=O)/C1=C\C=C\c1ccco1 | 23.1 µM (active)
CCC(C)N1C(=O)/C(=C\c2ccc(N3CCCCCC3)cc2)C(=O)NC1=S (configuration not stated) | inactive
Cc1cccc(-n2c(O)c(/C=C/C=Nc3ccccc3)c(=O)[nH]c2=O)c1 | 4.61 µM (active)
CCN(CC)c1ccc(/C=C2\C(=O)NC(=S)N(c3ccc(OC)cc3OC)C2=O)o1 | 23.1 µM (active)
CCN(CC)c1ccc(N=Cc2c(O)n(CCC3=CCCCC3)c(=O)[nH]c2=O)cc1 | 16.4 µM (active)
Cc1ccc(N2C(=O)NC(=O)/C(=C\C=C\c3ccco3)C2=O)cc1C | 5.8 µM (active)
Cc1cccc(CN2CCCC(C(=O)c3cccc(OC(C)C)c3)C2)n1 (configuration not stated) | inactive
Nc1ccc2c3c(cccc13)-c1ccccc1-2 | 4.61 µM (active)
NC(=Nc1ccccc1)NN=Cc1c[nH]c2ccccc12 | 3.14 µM (active)
Cc1c(Cl)cccc1NC(=O)c1oc2ccc(S(=O)(=O)N3CCC4(CC3)OCCO4)cc2c1C | 16.4 µM (active)
CC1=CC(=Cc2sc3ccccc3[n+]2C)C=C(C)O1 | 10.3 µM (active)
Cc1cccc(-n2c(/C=C/c3c(C)[nH]c4ccccc34)nc3ccccc3c2=O)c1 | 18.4 µM (active)
Cc1cc(N2CCCC2)ccc1C=C(C#N)C#N | 20.6 µM (active)
CC(=O)OC1C2(CC3N4C(=O)C5(CO)SSC4(CC31O)C(=O)N5C)OC(C)C(C)(C)C2=O (configuration not stated) | 3.53 µM (active)
O=c1c2ccccc2nc(/C=C/c2ccc([N+](=O)[O-])o2)n1-c1ccc(O)cc1 | 11.2 µM (active)
CC/C(=N\NC(=O)c1ccccc1O)c1c(O)n(Cc2ccccc2)c(=O)[nH]c1=O | 18.4 µM (active)
Cn1cccc1/C=C1\C(=O)NC(=O)N(Cc2ccccc2Cl)C1=O | 13 µM (active)
CN1C(=O)C(=Cc2ccc(N3CCOCC3)o2)C(=O)N(C)C1=O | 6.51 µM (active)
CCN(CC)c1ccc2c(cc1=O)[C@@H](NC)CCc1cc(OC)c(OC)c(OC)c1-2 | 1.4 µM (active)
O=c1[nH]c(CN2CC=C(c3ccccc3)CC2)nc2scc(-c3ccccc3)c12 | 18.4 µM (active)
CCCCn1c(O)c(C(=O)/C=C/c2c[nH]c3ccccc23)c(=O)[nH]c1=O | 17.7 µM (active)

Structure (SMILES) | Potency
O=C1NC(=O)N(c2ccc3c(c2)OCO3)C(=O)/C1=C/c1ccc(N2CCCCC2)o1 | 20.6 µM (active)
CN1C(=O)/C(=C/c2ccc(N3CCCCCC3)o2)C(=O)NC1=S | 4.44 µM (active)
Cc1ccccc1-n1c(/C=C/c2ccc(N(C)C)cc2)nc2ccccc2c1=O | 4.11 µM (active)
CC(=O)O[C@@]12CO[C@@H]1C[C@H](OC1OCC(O)C(O)C1O)[C@@]1(C)C(=O)[C@H](O)C3=C(C)[C@@H](OC(=O)[C@H](O)[C@@H](NC(=O)c4ccccc4)c4ccccc4)C[C@@](O)([C@@H](OC(=O)c4ccccc4)C12)C3(C)C (some centres not stated) | 4.44 µM (active)
O=C1NC(=S)SC1=Cc1ccc(N(CCCl)CCCl)cc1 | 17.7 µM (active)
CCN(CC)c1ccc(N=Cc2c(O)n(Cc3ccccc3)c(=O)[nH]c2=O)cc1 | 20.6 µM (active)
C=C1C(=O)OC2C1CCC(C)C1(O)C=CC(=O)C21C (configuration not stated) | 5.59 µM (active)
CCN(CC)c1ccc(/C=C2\C(=O)NC(=S)N(C)C2=O)o1 | 0.559 µM (active)
CCN(CC)c1ccc(C=C2C(=O)N(C)C(=S)N(C)C2=O)o1 | 0.314 µM (active)
CC(C)c1ccc(N2C(=O)NC(=O)/C(=C\C=C\c3ccco3)C2=O)cc1 | 17.7 µM (active)
CN1C(=O)C(=Cc2ccc(N3CCCCC3)o2)C(=O)N(C)C1=S | 3.66 µM (active)
CCCCn1c(O)c(/C=C2/C=CC=N2)c(=O)[nH]c1=O | 12.5 µM (active)
CN1CCN(c2ccc(/C=C3\C(=O)NC(=S)N(c4cccc(Br)c4)C3=O)o2)CC1 | 23.1 µM (active)
CN(C)c1ccc(/C=C/C=C2/C(=O)NC(=O)N(c3ccccc3)C2=O)cc1 | 23.1 µM (active)
COc1ccc(-c2ccc(OC)c(OC)c2OC)cc1 | 3.96 µM (active)
O=C1NC(=O)N(c2ccc3c(c2)OCO3)C(=O)/C1=C\c1ccc(N2CCCCC2)o1 | 18.4 µM (active)
CN1C(=O)/C(=C\c2ccc(N3CCCCC3)o2)C(=O)NC1=S | 17.7 µM (active)
COC(=O)C1=C(C)N(Cc2ccco2)C(=O)/C1=C\c1ccc(N(C)C)cc1 | 6.51 µM (active)
COc1ccc(-n2cnc3cc(C(=O)N4CCC5(CC4)OCCO5)ccc32)cc1 | 17.7 µM (active)
O=c1[nH]c(=O)n(Cc2ccccc2Cl)c(O)c1/C=C1/C=CC=N1 | 18.4 µM (active)

— PubChem BioAssay AID651815 (National Center for Advancing Translational Sciences (NCATS), 2012)
